This is an account of results in PubChem BioAssay (Tox21).

Values joined by “and” are separate entries in the source; they are usually repeats but may differ in a detail not shown here. Equal values may be shown once. Records with an inconclusive call do not appear. A structure can be active in one record and inactive in another. Active and inactive are the calls of the source. Calls come from the whole dose curve; as a rule, active = well fitted curve in the direction sought with a large enough effect in the repeat runs; inconclusive = weak or mixed curves; inactive = no such curve, though single readings can be large; an effect the other way counts as inactive or inconclusive.

The nature of test [1]: qHTS RealTime-Glo MT Cell Viability Assay in HepG2 cells - 40 hour (AID 1224870). Note: nearly all actives have a fitted effect of over 50% in size. Put shortly:
(§1)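 HepG2 cells mixed with RealTime-Glo MT reagents (NanoLuc plus cell-permeant prosubstrate) were seeded at 600 cells/well, incubated 5 h at 37 C/5% CO2, then pinned with compounds in DMSO; nonlytic luminescence tracked viability during 40 h treatment.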
(In general: qHTS replaces the single test concentration by a dilution series.)

Test [2] is described as follows: A CellTox Green Cytotoxicity Assay to monitor cytotoxicity in HEK293 cells - 40 hour (AID 1224871). Note: nearly all actives have a fitted effect of over 45% in size. Note: potency is the fitted concentration of half-maximal effect. In short, it runs like this: (§2)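 Cells (HEK293, 600/well) and dye reagent are dispensed together. After 5 h at 37 C, 23 nL compound is pinned in. Plates stay at 37 C for 40 h with fluorescence read at 0h, 8h, 16h, 24h, 32h and 40h.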
Test [3] is described as follows: qHTS RealTime-Glo MT Cell Viability Assay in HEK293 cells - 16 hour (AID 1224872). Note: nearly all actives have a fitted effect of over 50% in size. Note: potency is the fitted concentration of half-maximal effect. Put shortly: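 Luminescence generated by NanoLuc from substrate produced by living HEK293 cells served as the viability signal. Each value reflects the reading at its stated time point during continuous 40 h compound exposure at 37 C.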
Test [4] in a line: qHTS RealTime-Glo MT Cell Viability Assay in HepG2 cells - 8 hour (AID 1224873). Note: nearly all actives have a fitted effect of over 55% in size. Put shortly: as §1
Test [5] in a line: qHTS RealTime-Glo MT Cell Viability Assay in HEK293 cells - 40 hour (AID 1224874). Note: nearly all actives have a fitted effect of over 50% in size. Note: potency is the fitted concentration of half-maximal effect. The conditions noted are these: RealTime-Glo luminescence; max response: stronger effect = lower value. Put shortly: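 Real-time viability in HEK293: signal arises when living cells convert a prosubstrate for NanoLuc in the medium, so luminescence tracks viable cell number. Compound (23 nL, DMSO) added 5 h post-seeding; kinetic reads at 0–40 h, 37 C.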

Test [6] is described as follows: A CellTox Green Cytotoxicity Assay to monitor cytotoxicity in HEK293 cells - 24 hour (AID 1224875). Note: series mostly up to about 77 µM; nearly all actives have a fitted effect of over 45% in size. In short, it runs like this:
as §2

A short description of test [7]: A CellTox Green Cytotoxicity Assay to monitor cytotoxicity in HepG2 cells - 16 hour (AID 1224876). Note: nearly all actives have a fitted effect of over 45% in size. Note: potency is the fitted concentration of half-maximal effect. Put shortly:
(§3)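 Cells and non-lytic dye reagent are dispensed together (600 HepG2 cells/well) and incubated 5 h before DMSO compound transfer. Kinetic fluorescence is then recorded in the same wells during 40 h at 37 C.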

Test [8] is described as follows: qHTS RealTime-Glo MT Cell Viability Assay in HepG2 cells - 32 hour (AID 1224877). Note: nearly all actives have a fitted effect of over 55% in size. In short, it runs like this:
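Tox21 10K library screened in qHTS format on HepG2 cells carrying RealTime-Glo reagents. Compounds were added after a 5 h preincubation, and the luminescent signal from continuous culture was measured repeatedly during 40 h treatment.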

The nature of test [9]: A CellTox Green Cytotoxicity Assay to monitor cytotoxicity in HepG2 cells - 24 hour (AID 1224878). Note: nearly all actives have a fitted effect of over 45% in size. Note: potency is the fitted concentration of half-maximal effect. Put shortly:
as §3

Test [10] in a line: A CellTox Green Cytotoxicity Assay to monitor cytotoxicity in HepG2 cells - 40 hour (AID 1224879). Note: nearly all actives have a fitted effect of over 40% in size. Note: potency is the fitted concentration of half-maximal effect. Put shortly: as §3
% is set by controls: 0 for no effect and ±100 for the full control effect.

For `Cc1ccc(C)c(C)c1`, the Potency result in [1], in test [2], in test [3], in [4], in test [6] and in test [7] was “inactive” each time. For the same compound, the Potency entry in [8], in test [9] and in test [10] was “inactive” each time. For the same compound, in [5], the max response is 7.97% (inactive) and 2.35% (inactive).

In the case of `O=C(c1ccc(O)cc1)c1ccc(O)cc1O`, the Potency result in test [1], in test [2], in test [3], in [4], in [6] and in test [7] was “inactive” each time. The Potency entry in test [8], in test [9] and in [10] was “inactive” throughout. In addition, in test [5], the max response is -21.4% (inactive).

On to `O=C(O)c1ccc([N+](=O)[O-])cc1`, for which the Potency entry in [1], in [2], in test [3], in test [4], in [6] and in [7] was “inactive” each time. Moreover, the Potency result in test [8], in [9] and in test [10] was “inactive” each time. Besides, the max response in test [5] is 2.62% (inactive) and 0.789% (inactive).

With `C=C(C)C(=O)OCCCCCC`, the Potency entry in [1], in test [2], in [3], in test [4], in [6] and in [7] was “inactive” throughout. Moreover, the Potency result in test [8], in [9] and in [10] was “inactive” each time. Moreover, the max response in test [5] is 7.72% (inactive) and -0.816% (inactive).

For the compound `CC1(C)O[C@@H]2C[C@H]3[C@@H]4C[C@H](F)C5=CC(=O)CC[C@]5(C)[C@H]4[C@@H](O)C[C@]3(C)[C@]2(C(=O)CO)O1`, the Potency result in [1], in test [2], in test [3], in test [4], in test [6] and in [8] was “inactive” each time. In test [5], the max response was -22.4% (inactive) and 2.26% (inactive). In addition, the Potency was 49 µM (active) and inactive in test [7]; 49 µM (active) and inactive in test [9]; 43.6 µM (active) and inactive in test [10].

In the case of `O=S(=O)(O)c1cc(S(=O)(=O)O)c2c(N=Nc3ccccc3)c(O)ccc2c1`, the Potency entry in test [1], in test [2], in [3], in test [4], in [6] and in [7] was “inactive” each time. The Potency result in test [8], in [9] and in test [10] was “inactive” in each case. For the same compound, the max response in [5] is -20.2% (inactive).

In the case of `OCC#CCO`, the Potency entry in test [1], in test [2], in [3], in test [4], in test [6] and in [7] was “inactive” each time. Further, the Potency entry in test [8], in test [9] and in test [10] was “inactive” each time. The max response in test [5] was 0.572% (inactive) and 1.12% (inactive).

In the case of `Cc1cc(NS(=O)(=O)c2ccc(N)cc2)no1`, the Potency result in test [1], in [2], in test [3], in test [4], in test [6] and in test [7] was “inactive” each time. Moreover, the Potency result in [8], in test [9] and in test [10] was “inactive” in each case. Moreover, in test [5], the max response was 3.11% (inactive) and 0.646% (inactive).

Consider `CCCCC/C=C\C/C=C\CCCCCCCC(=O)OC`, for which the Potency entry in [1], in test [3], in test [4], in test [6], in [7] and in test [8] was “inactive” in each case. Also, the Potency entry in test [9] and in test [10] was “inactive” in each case. Besides, the Potency entry in test [2] was “inactive and 54.9 µM (active)”. Also, the max response in [5] is 3.92% (inactive) and -0.83% (inactive).

Regarding `NS(=O)(=O)c1cc2c(cc1Cl)NC=NS2(=O)=O`, the Potency result in test [1], in [2], in test [3], in test [4], in [6] and in [7] was “inactive” each time. For the same compound, the Potency result in test [8], in [9] and in test [10] was “inactive” in each case. The max response in test [5] is 7.37% (inactive) and 0.52% (inactive).

Turning to `COCC(=O)O`, the Potency result in [1], in test [2], in test [3], in [4], in test [6] and in [7] was “inactive” throughout. The Potency entry in [8], in test [9] and in [10] was “inactive” each time. In addition, the max response in test [5] was 0.194% (inactive) and 4.44% (inactive).

In the case of `C=C1CC[C@H](O)CC1=C/C=C1\CCC[C@]2(C)[C@@H]([C@H](C)/C=C/[C@H](C)C(C)C)CC[C@@H]12`, the Potency entry in test [1], in test [2], in test [4], in [6], in [7] and in test [8] was “inactive” throughout. Moreover, the Potency entry in test [9] and in [10] was “inactive” each time. Moreover, the Potency in [3] was 43.6 µM (active); in test [5], 48.5 µM (active) and 49 µM (active).

Turning to `CN(C)c1cccc(O)c1`, the Potency result in test [1], in test [2], in test [3], in [4], in test [6] and in test [7] was “inactive” each time. For the same compound, the Potency result in [8], in [9] and in test [10] was “inactive” in each case. The max response in test [5] was -0.0652% (inactive) and -21.5% (inactive).

For `CCC(C)C=O` (stereo unspecified), the Potency entry in test [1], in test [2], in [4], in [6], in test [7] and in test [8] was “inactive” in each case. For the same compound, the Potency result in [10] is “inactive”. In addition, the Potency result in test [3] is “inactive and 6.92 µM (active)”; in test [5] it was 3.09 µM (active); in [9], “inactive and 21.9 µM (active)”. The max response in [5] is -3.52% (inactive).

For the compound `CC[Si](OC(C)=O)(OC(C)=O)OC(C)=O`, the Potency entry in test [1], in [2], in [3], in test [4], in test [6] and in [7] was “inactive” each time. The Potency result in test [8], in [9] and in test [10] was “inactive” in each case. Further, the max response in test [5] is 13.5% (inactive) and 2.5% (inactive).

`Cc1ccc(C(=O)O)o1`: the Potency result in test [1], in test [2], in test [3], in test [4], in test [6] and in test [7] was “inactive” in each case. Moreover, the Potency entry in test [8], in test [9] and in [10] was “inactive” each time. The max response in test [5] was 2.67% (inactive) and -10.1% (inactive).

As to `O=[N+]([O-])c1cc(N(CCO)CCO)ccc1NCCO`, the Potency entry in test [1], in [2], in [3], in test [4], in test [6] and in [7] was “inactive” each time. For the same compound, the Potency entry in test [8], in test [9] and in test [10] was “inactive” in each case. Also, the max response in test [5] is 0.623% (inactive) and 8.81% (inactive).

For `C=C(C)C(=O)OCCCCCCCCCCCC`, the Potency entry in [1], in [2], in test [3], in [4], in test [6] and in [7] was “inactive” throughout. The Potency entry in [8], in test [9] and in [10] was “inactive” in each case. For the same compound, the max response in test [5] is 0.0102% (inactive) and 4.38% (inactive).

Take `CC(C)Cc1ccccc1`: the Potency entry in test [1], in test [2], in test [3], in [4], in [6] and in test [7] was “inactive” each time. The Potency entry in [8], in test [9] and in test [10] was “inactive” each time. In [5], the max response was 14.2% (inactive) and -0.413% (inactive).
